The values below come from paper PMC5540273 (PLoS ONE, 2017).

Holding throughout (conditions): concentration: 1 μM, replicates: in singlicate; n = 1
Experiment [1] concerns PAK6.
In experiment [2] the test system is PAK7.
Experiment [3] has as its system T1, PCTK1.
T1 construct: gene CDK16

Experiment [4] has as its system T2, PCTK2.
T2 construct: gene CDK17

Experiment [5] deals with T3, PCTK3.
T3 construct: gene CDK18

In experiment [6] the test system is PDGFRA.
The subject of experiment [7] is PDGFRB.
Experiment [8] concerns PDPK1.
Experiment [9] has as its system PFTAIRE2.
The test system of experiment [10] is T4, PFTK1.
T4 construct: gene CDK14
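Note: KINOMEscan kinase panel screen.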

Regarding `Cc1ccc(-c2cc(-c3c[nH]nc3-c3ccccn3)ccn2)cc1` [GW684088], the “%Inh” value in [1] worked out at 9%; in experiment [2] it was 19%; in experiment [3], 0%; in experiment [4] it was 19%; in experiment [5], 40%; in [6] it was 7%. The “%Inh” value in [7] is reported as 22%; in experiment [8], 0%; in experiment [9] it was 0%; in [10] it was 32%.

For the molecule `Cc1cccc(-c2nc(Nc3ccncc3)c3ccccc3n2)n1` [GW855857], the “%Inh” value turned out to be 3% in experiment [1]; 0% in experiment [2]; 0% in experiment [3]; 10% in [4]; 0% in experiment [5]; 0% in experiment [6]. The “%Inh” value in experiment [7] is on record as 3%; in [8], 24%; in experiment [9], 0%; in [10] it was 0%.

Regarding `Cc1ccc(NC(=O)Nc2cc(C(C)(C)C)nn2-c2ccccc2)cc1` [GSK1014915], the “%Inh” value in experiment [1] is recorded as 0%; in experiment [2], 0%; in experiment [3], 6%; in [4], 0%; in experiment [5], 27%; in experiment [6] it was 36%. Also, the “%Inh” value in experiment [7] was 98.9%; in experiment [8], 0%; in experiment [9], 10%; in [10], 9%.

Regarding `COC(=O)c1c(-c2ccccc2)c2cc(OC)ccc2c(=O)n1Cc1ccccc1`, the “%Inh” value in [1] was found to be 3%; in experiment [2], 5%; in [3], 0%; in experiment [4] it was 4%; in experiment [5], 9%; in experiment [6] it was 70%. For the same molecule, the “%Inh” value in experiment [7] is on record as 99.5%; in experiment [8] it was 0%; in experiment [9] it was 10%; in [10], 6%.

As for `O=C(Nc1n[nH]c2nc(-c3nccs3)c(Br)cc12)C1CC1` [SB-742251], the “%Inh” value in experiment [1] is reported as 0%; in [2], 0%; in [3] it was 45%; in [4], 18%; in experiment [5], 26%; in [6], 0%. Besides, the “%Inh” value in experiment [7] came to 14%; in experiment [8], 0%; in [9], 4%; in [10], 14%.

As for `O=S(=O)(c1ccc(-c2ccnc3[nH]ccc23)cc1)N1CCCC1` [GSK846226], the “%Inh” value in experiment [1] came out at 20%; in [2], 15%; in experiment [3], 7%; in [4], 0%; in experiment [5], 0%; in experiment [6], 0%. In addition, the “%Inh” value in experiment [7] was determined as 24%; in experiment [8], 0%; in experiment [9], 24%; in [10] it was 27%.

In the case of `CN(C)CCN(C)C(=O)c1cc(-c2ccncc2)c(-c2ccc(Cl)c(O)c2)o1.Cl.Cl` [SB-710397], the “%Inh” value in experiment [1] is listed as 0%; in experiment [2] it was 0%; in experiment [3], 4%; in [4] it was 0%; in [5], 0%; in experiment [6] it was 0%. Also, the “%Inh” value in [7] turned out to be 22%; in experiment [8] it was 0%; in experiment [9], 0%; in experiment [10], 0%.

In the case of `O=C(Nc1n[nH]c2nc(-c3nccs3)c(Br)cc12)C1CCCC1` [SB-742609], the “%Inh” value was 0% in experiment [1]; 0% in experiment [2]; 48% in [3]; 47% in experiment [4]; 50% in experiment [5]; 0% in experiment [6]. The “%Inh” value in experiment [7] is given as 27%; in [8], 0%; in experiment [9] it was 7%; in experiment [10] it was 26%.

In the case of `CC(C)(C)c1ccc(C(=O)Nc2cn3cc(-c4cccnc4)ccc3n2)cc1`, the “%Inh” value in [1] turned out to be 15%; in [2] it was 10%; in experiment [3], 0%; in experiment [4] it was 13%; in experiment [5], 19%; in [6], 57%. In addition, the “%Inh” value in experiment [7] turned out to be 95.4%; in [8], 2%; in experiment [9], 2%; in experiment [10], 22%.

With `COc1ccc(C2=C(Nc3cccc(C(=O)O)c3)C(=O)NC2=O)cc1` [SB-390765], the “%Inh” value was 0% in experiment [1]; 0% in experiment [2]; 1% in [3]; 8% in experiment [4]; 0% in [5]; 30% in experiment [6]. Moreover, the “%Inh” value in experiment [7] is 0%; in [8], 21%; in experiment [9] it was 24%; in experiment [10], 6%.

For `CCn1c(-c2ccccn2)nc2cnccc21` [SB-736398], the “%Inh” value in [1] is on record as 0%; in experiment [2], 0%; in experiment [3], 3%; in [4] it was 0%; in experiment [5] it was 17%; in [6], 0%. Further, the “%Inh” value in experiment [7] is given as 0%; in experiment [8], 97%; in experiment [9], 0%; in [10], 16%.

Regarding `COc1ccc(CNC(=O)NC2CCN(c3ccnc(Nc4cc(OC)c(OC)c(OC)c4)n3)C2)cc1` (centres unmarked) [GSK1379748], the “%Inh” value in [1] is given as 0%; in experiment [2] it was 2%; in experiment [3], 7%; in [4], 0%; in experiment [5] it was 0%; in [6], 15%. Besides, the “%Inh” value in experiment [7] is 54%; in experiment [8], 0%; in experiment [9] it was 9%; in [10], 0%.

On to `Fc1cc(Cl)ccc1Nc1ccnc2cc(-c3ccc(CN4CCCCC4)o3)ccc12` [GW560116], for which the “%Inh” value is 0% in experiment [1]; 16% in [2]; 0% in experiment [3]; 0% in experiment [4]; 27% in experiment [5]; 65% in [6]. Besides, the “%Inh” value is reported as 94.8% in [7], 100% in experiment [8], 0% in [9] and 18% in experiment [10].

As to `Cc1ccccc1-n1cnc2c(N)ncnc21` [SKF-97510], the “%Inh” value in experiment [1] is listed as 12%; in experiment [2] it was 0%; in [3], 0%; in experiment [4] it was 0%; in experiment [5], 0%; in [6], 0%. The “%Inh” value is reported as 0% in experiment [7], 6% in experiment [8], 0% in [9] and 0% in [10].

In the case of `Clc1cc(Cl)cc(Nc2ccnc(Nc3cc(Cl)cc(Cl)c3)n2)c1` [GSK175726], the “%Inh” value in experiment [1] is given as 9%; in [2], 10%; in experiment [3], 0%; in [4] it was 19%; in [5], 0%; in experiment [6], 14%. In addition, the “%Inh” value is 21% in experiment [7], 19% in [8], 2% in experiment [9] and 0% in experiment [10].

In the case of `CC(=O)Nc1nc2cnc(Nc3cc(NC(=O)c4cccc(CCC#N)c4)ccc3C)nc2s1`, the “%Inh” value stood at 19% in experiment [1]; 0% in [2]; 9% in [3]; 6% in experiment [4]; 8% in experiment [5]; 94.3% in experiment [6]. In addition, the “%Inh” value is 100% in [7], 4% in [8], 0% in experiment [9] and 12% in experiment [10].

For `C[C@@H]1CCCCN1c1cc(-c2ccc3c(N)n[nH]c3c2)nc(N)n1` [GSK2258759], the “%Inh” value in experiment [1] was found to be 0%; in experiment [2] it was 0%; in experiment [3], 5%; in [4], 0%; in experiment [5], 0%; in [6], 0%. Besides, the results for the “%Inh” value in [7], in experiment [9] and in [10] were 6%, 3% and 17%, respectively.

Turning to `COc1cc2nccc(Nc3ccc(NC(=O)c4ccc(C)cc4)c(O)c3)c2cc1OC.Cl` [GW440132], the “%Inh” value in experiment [1] is on record as 0%; in experiment [2], 0%; in experiment [3], 4%; in experiment [4] it was 0%; in experiment [5], 19%; in experiment [6] it was 12%. Besides, the “%Inh” value in [7] is 69%; in experiment [8], 0%; in experiment [9] it was 26%; in experiment [10], 85%.
